Laboratory results published in PubChem BioAssay (NCI).
Compounds without any hit were thinned out: in the full panel of roughly 83,000, 20% have a hit.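 Each cell line was grown in a 96-well plate and treated with one concentration of compound for 48 hours. Values below 10 were considered active.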 Values without a mark were called inactive. The source made the active and inactive calls.

Key:
Assay in all cases: NCI-60 one-dose screen, 48 h (100 = growth as untreated, 0 = no growth, -100 = all killed)
Conditions in all cases: 10 µM unless noted
BT-549 breast = test system: BT-549 breast
MDA-MB-435 melanoma = test system: MDA-MB-435 melanoma
SW-620 colon = test system: SW-620 colon
MCF7 breast = test system: MCF7 breast
HCT-116 colon = test system: HCT-116 colon
HCC-2998 colon = test system: HCC-2998 colon
KM12 colon = test system: KM12 colon
T-47D breast = test system: T-47D breast

Row | SMILES | growth (BT-549 breast) | growth (MDA-MB-435 melanoma) | growth (SW-620 colon) | growth (MCF7 breast) | growth (HCT-116 colon) | growth (HCC-2998 colon) [%] | growth (KM12 colon) | growth (T-47D breast)
1 | CCN(CC)c1cc(N)c(Cc2c(N)cc(N(CC)CC)cc2Cl)c(Cl)c1 | 24.9% | 38.7% | 80% | 24.7% | 38.3% | 47 | – | –
2 | CC(C)c1ccc(C(=O)Nc2nc3ccc(O)cc3s2)cc1 | 55.5% | – | 16% | 9.03% (active) | 39.6% | – | 15.7% | –
3 | COc1ccc2c(c1)C(C)Cc1c(Cl)ncnc1N2C (configuration not stated) | – | – | 3.63% (active) | 1.16% (active) | 7.03% (active) | 22.3 | 4.12% (active) | 4.2% (active)
4 | N#CCCc1c[nH]c2ccccc12 | 97.6% | – | 92% | – | 92.8% | 113 | – | –
5 | COc1cc(-c2nc(SCCC(C)C)nc(Nc3ccccc3)c2C#N)cc(OC)c1OC | 96.4% | 92.9% | 104% | 92.7% | 91.7% | 116 | 100% | –
6 | O=C(CSc1nc2ccc([N+](=O)[O-])cc2[nH]1)Nc1ccc(F)c(Cl)c1 | -0.0932% (active) | 15.5% | 26.4% | 9.25% (active) | 7.89% (active) | 32.9 | – | –
7 | O=C(NCCO)c1cccnc1 | 108% | 106% | 96.1% | 98.5% | 99% | 103 | – | –
8 | O=C1NC(=O)C(Cc2ccccc2)(Cc2ccccc2)N1 | 90.4% | 96.4% | 101% | 96.2% | 90.9% | – | – | –
9 | CCOc1cc(/C=N\NC(=O)N/N=C/c2ccc(O)c(OCC)c2)ccc1O | – | -14.6% (active) | 20.9% | – | 24.8% | – | 21.2% | 29.5%
10 | CCCCC1COc2cccc3c2N1C=C/C3=C\C(=O)n1ccc2ccccc21 (configuration not stated) | 89.9% | -16.4% (active) | 46.4% | 48.6% | 58.3% | 101 | 68.2% | –
